Where “and” joins values, the source holds several entries; their conditions need not be identical. Identical values can stand only once. The campaign covered roughly 5,500 compounds. About 2,000 (36%) were called active. Another 18% or so got no clear call; they are omitted. Cut-off read from the data, not from the text of the source: active = normalized growth mostly below about 0.91 (no sharp cut-off); inconclusive = no clear call, values can overlap the other calls; inactive = mostly above about 0.92. The list shows a part of the results.
Test: chemical genetic growth profiling, strain panel (AID 1159580);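 note: tested at 20 µM; growth read once vehicle control cultures reached saturation at 30 °C; 1 = growth at the plate median or of vehicle wells; lower values mean less growth of the strain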
Details: S. cerevisiae deletion strains, growth OD

Measured: normalized growth

N#CC(O[C@@H]1O[C@H](CO[C@@H]2O[C@H](CO)[C@@H](O)[C@H](O)[C@H]2O)[C@@H](O)[C@H](O)[C@H]1O)c1ccccc1 (some centres not stated)
inactive: locus YAL013W, strain DEP1, hits give low values 1 | locus YAL021C, strain ccr4, hits give low values 0.965 | locus YAL026C, strain drs2, hits give low values 0.99 | locus YAL030W, strain snc1, hits give low values 0.986 | locus YBL061C, strain skt5, hits give low values 0.97 | locus YBR009C, strain hhf1, hits give low values 0.987 | locus YBR021W, strain FUR4, hits give low values 0.986 | locus YBR023C, strain chs3, hits give low values 0.979 | locus YBR171W, strain sec66, hits give low values 0.975 | locus YBR229C, strain ROT2, hits give low values 0.993 | locus YBR231C, strain swc5, hits give low values 0.981 | locus YBR279W, strain paf1, hits give low values 0.981 | locus YCL011C, strain gbp2, hits give low values 0.986 | locus YCL016C, strain dcc1, hits give low values 0.983 | locus YCL029C, strain bik1, hits give low values 1 | locus YCL061C, strain MRC1, hits give low values 0.99 | locus YCL069W, strain vba3, hits give low values 0.988 | locus YCR088W, strain abp1, hits give low values 0.975 | locus YDL005C, strain med2, hits give low values 0.967 | locus YDL035C, strain GPR1, hits give low values 1.01 | locus YDL040C, strain nat1, hits give low values 0.976 | locus YDL074C, strain BRE1, hits give low values 1.01 | locus YDL101C, strain DUN1, hits give low values 1 | locus YDL185W, strain tfp1, hits give low values 0.975 | locus YDL192W, strain arf1, hits give low values 0.998 | locus YDR001C, strain nth1, hits give low values 0.988 | locus YDR069C, strain doa4, hits give low values 0.975 | locus YDR101C, strain arx1, hits give low values 0.995 | locus YDR137W, strain rgp1, hits give low values 1.01 | locus YDR150W, strain NUM1, hits give low values 1.01 | locus YDR159W, strain sac3, hits give low values 0.961 | locus YDR162C, strain NBP2, hits give low values 1.04 | locus YDR195W, strain ref2 0.945 | locus YDR297W, strain sur2, hits give low values 0.992 | locus YDR318W, strain mcm21, hits give low values 1 | locus YDR334W, strain swr1, hits give low values 0.984 | locus YDR335W, strain msn5, hits give low values 0.988 | locus YDR388W, hits give low values 0.991 | locus YDR392W, strain spt3, hits give low values 0.974 | locus YDR502C, strain sam2, hits give low values 1.02 | locus YEL003W, strain gim4, hits give low values 0.99 | locus YEL037C, strain rad23, hits give low values 0.982 | locus YEL061C, strain CIN8 (second series), hits give low values 0.991 | locus YEL061C, strain CIN8, hits give low values 1 | locus YER015W, strain faa2, hits give low values 0.987 | locus YER016W, strain bim1, hits give low values 0.977 | locus YER110C, hits give low values 0.996 | locus YER111C, strain swi4, hits give low values 0.982 | locus YER155C, strain BEM2 (second series), hits give low values 0.966 | locus YER155C, strain BEM2, hits give low values 0.992 | locus YER167W, strain BCK2, hits give low values 1 | locus YFR010W, strain ubp6, hits give low values 0.977 | locus YGL078C, strain dbp3, hits give low values 0.989 | locus YGL086W, strain mad1, hits give low values 0.995 | locus YGL167C, strain pmr1, hits give low values 0.98 | locus YGL173C, strain kem1, hits give low values 0.963 | locus YGL227W, strain vid30, hits give low values 0.97 | locus YGL240W, strain doc1, hits give low values 0.971 | locus YGL248W, strain PDE1, hits give low values 1.05 | locus YGL253W, strain hxk2, hits give low values 0.985 | locus YGR135W, strain pre9, hits give low values 0.985 | locus YGR252W, strain gcn5, hits give low values 0.987 | locus YHR013C, strain ard1, hits give low values 0.964 | locus YHR027C, strain rpn1, hits give low values 0.98 | locus YHR030C, strain SLT2, hits give low values 1 and 0.975 | locus YHR079C, strain IRE1 (second series), hits give low values 0.99 | locus YHR079C, strain IRE1, hits give low values 0.971 | locus YHR094C, strain hxt1, hits give low values 0.978 | locus YHR129C, strain ARP1, hits give low values 1 | locus YHR142W, strain chs7, hits give low values 0.983 | locus YHR200W, strain rpn10, hits give low values 1 | locus YIL066C, strain RNR3, hits give low values 1.03 | locus YIL073C, strain SPO22, hits give low values 1.02 | locus YIL125W, strain kgd1, hits give low values 0.996 | locus YIR030C, strain dcg1, hits give low values 0.992 | locus YJL092W, strain hpr5, hits give low values 0.987 | locus YJL095W, strain BCK1 (second series), hits give low values 0.971 | locus YJL095W, strain BCK1, hits give low values 1.06 and 1.01 | locus YJL115W, strain asf1, hits give low values 0.977 | locus YJL129C, strain trk1, hits give low values 0.967 | locus YJL134W, strain LCB3, hits give low values 0.993 | locus YJL154C, strain vps35, hits give low values 0.979 | locus YJL164C, strain tpk1, hits give low values 0.98 | locus YJL166W, strain qcr8, hits give low values 0.982 | locus YJL168C, strain set2, hits give low values 0.993 | locus YJL187C, strain SWE1 (second series), hits give low values 1.02 | locus YJL187C, strain SWE1, hits give low values 0.994

From PubChem BioAssay AID1159580 (chemical genetic matrix, 2015)
